Measurements reported in PubChem BioAssay AID488845 (National Center for Advancing Translational Sciences (NCATS), 2010).
The source made the active and inactive calls. Calls follow the shape of the dose curve; as a rule, active = well fitted curve in the direction sought with a large enough effect; inactive = no such curve, though single readings can be large or run the other way.

Target: Lysosomal acid glucosylceramidase (Homo sapiens) (UniProt P04062)
Test: qHTS Assay for Inhibitors and Activators of N370S glucocerebrosidase as a Potential Chaperone Treatment of Gaucher Disease: Primary Screen Confirmation Using LC/MS
Conditions: N370S GC spleen homogenate, 4MU-glucoside, LC/MS detection
Source text: NIH Chemical Genomics Center [NCGC] NIH Molecular Libraries Probe Production Centers Network [MLPCN] MLPCN Grant: MH086442-01 Assay Submitter (PI): Wei Zheng Glucocerebrosidase (GC) catalyzes the hydrolysis of beta-glucocerebroside to glucose and ceramide in lysosomes. Mutations in the glucocerebrosidase gene result in Gaucher disease, an autosomal recessive lysosomal storage disorder. Many of the mutations encountered in patients with Gaucher disease are missense alterations that may cause misfolding, decreased stability and/or mistrafficking of this lysosomal protein. […] These inhibitors include iminosugar analogs and three non-iminosugar inhibitors identified from a previous HTS of 62,000 compounds with the wild type recombinant enzyme. However, the enhancement of enzyme activity by the chaperone action of an enzyme inhibitor must be balanced against the direct inhibition of the enzyme. An enzyme activator could also function as a chaperone by binding to the enzyme and helping to correct its misfolding and mistrafficking. While activators for GC have not yet been identified, they may have better therapeutic potential than inhibitors. Therefore the discovery and development of chemical activators may provide a new strategy for the chaperone therapy. We have optimized a new assay using N370S mutant GC derived from the spleen of a Gaucher patient. […] In addition, the MLPCN compound library has expanded, which increases the chance of finding new and better probes. This assay uses liquid chromatography linked to a mass spectrometer to assess the ability of glucocerebrosidase in the spleen homogenate to cleave either 4-methylumbelliferyl-beta-D-glucopyranoside substrate or a labeled version of the natural substrate, glucosylceramide.
NCGC Assay Protocol Summary: This is a fluorogenic enzyme assay with 4-methylumbelliferyl-beta-D-glucopyranoside as the substrate and N370S glucocerebrosidase from human spleen homogenate as the enzyme preparation. Upon the hydrolysis of this fluorogenic substrate, the resulting product, […] which can be detected by a standard fluorescence plate reader. Data were normalized to the controls for basal activity (without enzyme) and 100% activity (with enzyme). The AC50 values were determined from concentration-response data modeled with the standard Hill equation. Assay buffer: 50 mM citric acid (titrated with potassium phosphate to pH 5.0), 100 mM potassium chloride, 10 mM sodium chloride, 1 mM magnesium chloride, 0.01% Tween-20. […] Compounds were monitored using fluorescence detection with an excitation wavelength of […]. […]

Sequence of Lysosomal acid glucosylceramidase (Homo sapiens) (P04062 whole entry N409S): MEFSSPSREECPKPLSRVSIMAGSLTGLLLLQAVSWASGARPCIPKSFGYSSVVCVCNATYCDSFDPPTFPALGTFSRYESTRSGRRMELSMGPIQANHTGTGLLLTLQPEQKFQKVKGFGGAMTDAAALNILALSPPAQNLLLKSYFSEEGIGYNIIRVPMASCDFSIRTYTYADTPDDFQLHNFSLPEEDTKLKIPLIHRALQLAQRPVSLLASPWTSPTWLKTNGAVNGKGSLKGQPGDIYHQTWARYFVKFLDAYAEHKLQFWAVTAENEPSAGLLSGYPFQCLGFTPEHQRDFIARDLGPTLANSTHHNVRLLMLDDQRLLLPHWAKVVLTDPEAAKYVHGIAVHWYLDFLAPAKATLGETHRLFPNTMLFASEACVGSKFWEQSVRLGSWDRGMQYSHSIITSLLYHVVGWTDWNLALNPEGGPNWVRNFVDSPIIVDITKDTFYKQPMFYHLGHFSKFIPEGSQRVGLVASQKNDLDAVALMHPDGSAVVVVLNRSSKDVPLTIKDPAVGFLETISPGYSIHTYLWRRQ

Structure (SMILES)	Potency
Cc1cc(C)n2ncc(C(=O)Nc3ccc(C(F)(F)F)cc3)c2n1	1340 nM (active)
Cc1cc(C)n2ncc(C(=O)Nc3ccc(Br)cc3)c2n1	1190 nM (active)
O=C(Nc1ccccc1Sc1ccccc1)c1cnn2c1NC(=C1CC1)C=C2C(F)F	3000 nM (active)
C#Cc1ccc(NC(=O)c2cnn3c(C)cc(C)nc23)cc1	3730 nM (active)
